The source of these data is PubChem BioAssay AID799 (SRMLSC, 2007).

Screen size: about 140,000 compounds; about 840 (0.6%) were called active.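 Rule for the calls: active = viability gain under doxorubicin at or above a set limit, the compound median plus 3 SD (cut at about 4.7% in these data); inactive = the rest.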 What follows is part of a selection rich in actives, with near analogues and random picks from the rest.

This assay can be described thus: protection of MRP-1-high cells against doxorubicin toxicity – H69AR cells, CellTiter-Glo, MRP-1 activator project, primary screen (AID 799).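 Note: MRP-1 overexpressing cells given doxorubicin 25 µM after compound pretreatment; 18-22 h compound pretreatment then 72 h with doxorubicin before readout; 0% = doxorubicin-only wells and 100% = vehicle-treated cells without doxorubicin.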 The note with it: viability rescue, at 10 µM, stronger effect = higher value. On the technique in general: In ATP-based viability assays light output follows the ATP content of the culture.
On to `O=c1cc(CN2CCN(c3cccc(Cl)c3)CC2)c2cc3c(cc2o1)CCCC3`, for which the viability increase is 6.01% (active).
For the compound `COc1ccc([N+](=O)[O-])cc1NC(=O)COC(=O)/C=C/c1ccco1`, the viability increase was 7.08% (active).
Then `O=c1[nH]cnc2c1c(-c1ccccc1)cn2-c1ccc(F)cc1`, with -1.33% (inactive).
Then `COc1ccc(OC)c(-c2c(=O)n(OCc3ccccc3Br)c3ccccc3[n+]2[O-])c1`, with -1.16% (inactive); and `Cc1cccc2cc(CN(C(=O)c3cccs3)c3ccccc3)c(=O)[nH]c12`, with -0.07% (inactive); and `COC(=O)c1onc(-c2c(OC)cc(OC)cc2OC)c1C(=O)OC`, with 1.1% (inactive).
Under `Cc1ccsc1C(=O)N/N=C/c1ccc([N+](=O)[O-])cc1` stands 0.85% (inactive); under `NC1=NC(=O)C(Cc2cccc(Cl)c2Cl)S1` (stereo not given), -0.15% (inactive); under `CCC1(C)Cc2c(sc3nc(SC)nc(N)c23)CO1` (stereo not given), -0.12% (inactive).
As to `CCCOc1ccc(Cn2ccnc2)cc1[N+](=O)[O-]`, the viability increase was -1.18% (inactive).
Under `COC(=O)CN1C(=S)N(c2ccccc2)C(=O)C1CC(=O)Nc1ccc(Cl)cc1` (stereo not given) stands -1.37% (inactive); under `Cc1ccc(CN2C(=O)N/C(=C/c3cc(C)n(-c4ccccn4)c3C)C2=O)cc1`, 2.22% (inactive).
Under `CC1CCc2sc(C(=O)N/N=C/C3CCCCC3)cc2C1` (stereo not given) stands -1.48% (inactive); under `Cc1ccc(O)c(-c2cc(C(=O)NCc3ccccc3)[nH]n2)c1`, -1.43% (inactive).
Regarding `COc1ccc(-c2csc(NC(=O)CCCc3cccs3)n2)cc1`, the viability increase was 3.87% (inactive).
Then `CN(Cc1cccs1)C(=O)Cc1c[nH]c2ccccc12`, with -2.21% (inactive).
Under `COc1ccc(OCC(O)CNC(=O)Nc2ccc(Cl)cc2)cc1` (stereo not given) stands 2.65% (inactive).
For `N#C/C(C(=O)N1CCOCC1)=C1/SC(Cc2ccc(F)cc2)C(=O)N1c1ccccc1` (stereo not given), the viability increase is -0.96% (inactive).
Then `CCCCCC(=O)Nc1ccc(S(=O)(=O)Nc2ccc(Cl)nn2)cc1`, with 6.79% (active); and `O=C(CSCc1ccc(Cl)cc1)N1CCCCC1`, with 0.74% (inactive); and `O=C(NCc1ccco1)C1CCCN(S(=O)(=O)c2ccccc2)C1` (stereo not given), with 0.35% (inactive).
Then `Cc1ccc(CC2S/C(=C(/C#N)C(=O)N3CCOCC3)N(c3ccccc3)C2=O)cc1` (stereo not given), with 7.14% (active).
Then `CC(O)c1nc2ccccc2n1Cc1ccc([N+](=O)[O-])cc1` (stereo not given), with -1.44% (inactive).
Regarding `C/C(=N/NC(=S)Nc1ccccc1)c1ccc2c(c1)OCO2`, the viability increase was 7.99% (active).
Under `N/C(=N\OC(=O)N1c2ccccc2Sc2ccccc21)c1ccc(Br)cc1` stands -2.4% (inactive); under `O=C(COC(=O)Cc1ccc(F)cc1)Nc1cc(S(=O)(=O)N2CCOCC2)ccc1N1CCCC1`, 0.15% (inactive); under `CC(C)(C)NC(=O)COC(=O)c1cc(Br)ccc1Cl`, 1.61% (inactive).
Under `Cc1cc(C)c(NC(=S)N2CCCC2C(=O)O)c(C)c1` (stereo not given) stands 0.6% (inactive).
Under `Cc1c(CCO)sc[n+]1CC(=O)OC12CC3CC(CC(C3)C1)C2` stands -0.72% (inactive); under `O=C(C1CC1)N1CCN=C1SCc1ccc(Cl)cc1`, 4.76% (active); under `C/C(=N\NS(=O)(=O)c1ccc(Cl)cc1)c1ccc(NC(=O)c2ccco2)cc1`, -2.49% (inactive).
Turning to `Cc1ccc(C(c2sc3nc(C)nn3c2O)N2CCN(c3ccc(F)cc3)CC2)cc1` (stereo not given), the viability increase is -2.22% (inactive).
Then `N=C(N)SCc1cccc2ccccc12`, with 8.11% (active); and `COc1cc(C(=S)NC2CCCCC2)ccc1O`, with -2.71% (inactive); and `CCn1c(SCC(=O)Nc2ccc(C)cc2)nc2nc3c(cc2c1=O)CCCC3`, with 0.07% (inactive).
Under `CCc1nnc(NS(=O)(=O)c2ccc(NS(=O)(=O)c3ccccc3)cc2)s1` stands -0.5% (inactive); under `O=C(N/N=C/c1ccc(Br)o1)c1cncc(Br)c1`, -1.78% (inactive); under `Cc1ccccc1NC(=O)CSC1=NCCN1`, 5.48% (active).
Under `O=C(NCCNc1ccc([N+](=O)[O-])cc1)c1cccc2c(Br)cccc12` stands 1.47% (inactive); under `CNC(=O)NC(=O)C(OC(=O)c1cccc(S(=O)(=O)N2CCCCC2)c1)c1ccccc1` (stereo not given), -2.3% (inactive); under `C/C(=N\NC(=S)NCc1ccccc1)c1ccc(Cl)cc1`, -2.64% (inactive).
Consider `O=C(CSCc1ccc(Cl)cc1)N1CCN(Cc2ccc3c(c2)OCO3)CC1`, for which the viability increase is 5.45% (active).
Take `S=C(NCCc1ccccc1)NCc1ccccc1Cl`: the viability increase was -1.54% (inactive).
Then `C=CCNc1nc(C)nc(OC)n1`, with 0.38% (inactive); and `CCN(CC(=O)NCCc1ccccc1)S(=O)(=O)c1ccc(C)cc1`, with -2.77% (inactive).
Then `Cc1cccc2cc(CN(Cc3cccs3)C(c3nnnn3C3CCCC3)C(C)C)c(=O)[nH]c12` (stereo not given), with -3.53% (inactive); and `O=S(=O)(Nc1ccc(Oc2ncccn2)c(Cl)c1)c1ccc(F)cc1`, with -2.28% (inactive).
For the compound `COc1ccc(-n2ncc3c(N4CCc5ccccc54)ncnc32)cc1`, the viability increase is -1.22% (inactive).
Under `FC(F)(F)c1cc(-c2ccco2)nc(NCc2ccc(Cl)cc2)n1` stands -0.53% (inactive); under `Cc1ccc(N2C(=O)C3C(c4ccccc4)(C2=O)C3(c2ccccc2)c2ccccc2)cc1` (stereo not given), 5.37% (active).
For the compound `COC(=O)N/N=C/c1ccc(-c2ccc(Cl)c(Cl)c2)o1`, the viability increase was 9.18% (active).
On to `CN(C)CCCNC(=S)NCc1ccc(Cl)cc1`, for which the viability increase is -0.81% (inactive).
Regarding `CCn1c(NC(=O)c2nn(C)cc2Br)nc2ccccc21`, the viability increase is -2.46% (inactive).
Under `COc1cc2c(cc1/C=C1/NC(=O)N(c3ccccc3)C1=O)OCO2` stands 0.58% (inactive).
For the compound `CCOc1ccc(OCC)c(-c2c(=O)n(OCc3ccc(Cl)cc3)c3ccccc3[n+]2[O-])c1`, the viability increase was 7.22% (active).
Then `COc1ccc(C)cc1NC(=O)CSc1ccc(Cl)cc1`, with -1.28% (inactive); and `Cc1ccc(-n2[nH]c(C)c(/C=N/NC(=O)c3cccc([N+](=O)[O-])c3)c2=O)cc1C`, with -4.06% (inactive); and `Cc1cc(C(=O)N/N=C/c2cc([N+](=O)[O-])cc(C)c2O)n[nH]1`, with 5.47% (active).
Under `CC(C)(C)N(Cc1ccccc1)C(=O)COC(=O)CCc1c[nH]c2ccccc12` stands -1.32% (inactive); under `CC(C)(C)CC(C)(C)NCC(O)COCCOc1ccc(Br)cc1` (stereo not given), -4.69% (inactive).
As to `Cc1ccc(C(C[N+](=O)[O-])c2c(C)cc3ccccn23)cc1` (stereo not given), the viability increase is -4.62% (inactive).
Then `Cc1cc(NC(=O)CCC2COc3ccccc3O2)no1` (stereo not given), with 0% (inactive); and `Cc1ccc(C(=O)COC(=O)CCCC(=O)NC2CCCCC2)cc1[N+](=O)[O-]`, with -1.8% (inactive).
In the case of `CC(=O)NC1C(OCc2ccccc2)OC(COC(C)=O)C(OC(C)=O)C1OC(C)=O` (stereo not given), the viability increase was -1.54% (inactive).
As for `CCN(CC)c1ccc([N+](=O)[O-])cc1C(=O)O`, the viability increase is 0.59% (inactive).
Then `Cc1ccc(-c2c(C)n([O-])c3c([n+]2=O)CCC3)cc1`, with -0.22% (inactive); and `COc1cc(C2C(N3C(=O)c4ccccc4C3=O)C(=O)N2c2ccc(C)c(C)c2)cc(OC)c1OC` (stereo not given), with -3.6% (inactive); and `O=C(Nc1ccn(Cc2ccccc2F)n1)c1ccc(COc2ccc(Cl)cc2Cl)o1`, with 10.6% (active).
Under `COc1ccc(CC(=O)N2N=C(C)CC2(O)C(F)(F)F)cc1` (stereo not given) stands -0.45% (inactive); under `CC(=O)Cc1nsc(NC(=O)c2ccc(COc3ccc(C)cc3)o2)n1`, -0.06% (inactive); under `COC(=O)c1ccc(C(=O)Nc2cc(Cl)ccc2Cl)cc1NC(=O)c1ccccc1C`, -3.01% (inactive).
Under `O=C(O)c1cccc(N=NN2CCCCCC2)c1` stands -1.92% (inactive).
On to `COC(C(=O)NCc1ccccc1C)c1ccccc1` (stereo not given), for which the viability increase is -0.37% (inactive).
Turning to `COc1ccc(-n2ncc3c(N4CCCc5ccccc54)ncnc32)cc1`, the viability increase is 10.8% (active).
For `Cc1ccc(C)c(NS(=O)(=O)c2ccc(OCC(=O)NCc3cccnc3)cc2)c1`, the viability increase is -4.52% (inactive).
Then `Cc1noc(/C=C/N(C)C)c1S(=O)(=O)N1CCCC(C(=O)NCc2ccco2)C1` (stereo not given), with 8.37% (active); and `COc1cccc(/C=N/Nc2ncc(C(F)(F)F)cc2Cl)c1O`, with -4.98% (inactive); and `CC1CCN(C(=O)c2ccc(S(=O)(=O)Cc3cc(F)ccc3F)c([N+](=O)[O-])c2)CC1`, with -4.87% (inactive).
As for `Cc1ccc2nc(SCc3cn4c(C)cc(C)nc4n3)[nH]c2c1`, the viability increase is 0% (inactive).
Then `Cc1ccc(C(=O)Cc2nnc(C)s2)cc1`, with -2.89% (inactive); and `CCOC(=O)c1cnc2ccc(F)cc2c1Nc1ccc2c(c1)OCCO2`, with -1.56% (inactive); and `Cc1ccc(Oc2cc(NC(=O)CCCn3nc(C)c([N+](=O)[O-])c3C)cc([N+](=O)[O-])c2)cc1`, with -2.6% (inactive).
Under `O=C1[C@@H]2C(Cc3ccc(O)cc3)NC3(C(=O)Nc4ccc(F)cc43)[C@@H]2C(=O)N1c1ccc(F)cc1` (stereo not given in full) stands 5.18% (active); under `Clc1ccc(COn2c(-c3ccc(Cl)cc3Cl)nc3ncccc32)cc1`, -3.46% (inactive).
Under `COc1ccc(C)cc1NC(=O)CCC(=O)Nc1nnc(C(F)(F)F)s1` stands 1.24% (inactive); under `COc1ccc(Cl)cc1NC(=O)Cn1nc(-c2ccc(C)cc2)n(C)c1=S`, -3.24% (inactive); under `Cc1ccc(NC(=O)c2cccs2)cc1S(=O)(=O)N(C)C`, -1.25% (inactive).
For `COc1ccc(/C=C/C(=O)Nc2ccc3c(c2)OCCO3)cc1OC`, the viability increase is -2.17% (inactive).
Then `NC(=O)COc1ccc2c3c(c(=O)oc2c1)CCCCC3`, with -0.34% (inactive); and `Cc1c(C2=CCN(S(=O)(=O)c3ccc(Cl)cc3)CC2)c2ccccc2n1C`, with -0.07% (inactive); and `CCOC(=O)NC(=O)CSc1nnc(SCCC(=O)O)s1`, with 1.73% (inactive).
Then `COc1nc(NCc2ccc(Cl)cc2)nc(OC)n1`, with 5.12% (active); and `CC(=O)Nc1ccn(Cc2c(F)cccc2Cl)n1`, with -1.03% (inactive).
Then `CC(C)c1nnc(NC(=O)C2CCCN2S(=O)(=O)c2ccc(Cl)cc2)s1` (stereo not given), with -0.99% (inactive).
Regarding `O=C(Nc1ccccc1)c1ccc2c(c1)OCO2`, the viability increase is -0.11% (inactive).
